# Bioassay records as filed in PubChem.
# Only some compounds are listed: those with a hit (about 2.4% of all), similar ones and a draw of the others.
# S1P4 agonist: agonists of human S1P4 receptor | O95977 | S1P4-expressing cell line, agonist reporter assay | activation, % at 4.98 µM | 220,000 compounds, 0.35% hits; in the data active means activation above about 11%;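 further: 0% = DMSO vehicle and 100% = reference agonist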
# S1P3 antag: antagonists of human S1P3 receptor | AID 485 | CHO S1P3 NFAT-BLA reporter, FRET fluorescence, antagonist mode | inhibition, % at 4.98 µM | Q99500 | 170,000 compounds, 0.27% hits;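 active means inhibition above the plate cutoff, the mean inhibition of test wells on that plate plus 3 SD, cut at about 28% in these data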;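 further: cells challenged with S1P at its EC80 of 0.8 µM; blue over green emission ratio from cleaved BLA substrate after 4 h stimulation; 0% = S1P-stimulated wells and 100% = unstimulated DMSO-only wells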
# Target sequence (Q99500 whole entry, looked up): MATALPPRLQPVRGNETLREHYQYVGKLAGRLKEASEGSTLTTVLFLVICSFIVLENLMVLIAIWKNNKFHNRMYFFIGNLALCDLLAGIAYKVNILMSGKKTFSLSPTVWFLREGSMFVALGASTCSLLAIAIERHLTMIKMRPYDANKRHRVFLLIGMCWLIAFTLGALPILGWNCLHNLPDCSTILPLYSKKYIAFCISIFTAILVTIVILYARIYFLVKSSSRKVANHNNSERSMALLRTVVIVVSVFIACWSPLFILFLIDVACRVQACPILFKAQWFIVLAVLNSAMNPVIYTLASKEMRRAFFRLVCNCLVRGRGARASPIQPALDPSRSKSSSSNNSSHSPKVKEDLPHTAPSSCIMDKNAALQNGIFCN
# S1P4 antag: antagonists of human S1P4 receptor; AID 1510; S1P4-expressing cells, antagonist mode, reporter read-out; inhibition, % at 4.98 µM; 220,000 compounds, 0.26% hits; in the data active means inhibition above about 29%;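 further: 0% = wells stimulated with agonist and 100% = vehicle wells without agonist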
# EP2 modulator: EP2 receptor (human) modulation | induction, % at 25 µM | 260,000 compounds, 0.83% hits | EP2-expressing cells, cAMP HTRF FRET, PGE2 co-stimulation | AID 940;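 active means compounds whose cAMP rise, as percent of the full-agonist control response, exceeds 60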;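 further: rat C6 glioma line stably carrying human EP2 under a CMV promoter; the protocol text gives 20 µM as final concentration; 100% = response of wells given 1 µM PGE2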
# INS promoter inh: TRM-6 insulin promoter activity inhibition; TRM-6 cells (human fetal islet line), insulin promoter-eGFP reporter, imaging; reporter expression induced with tamoxifen; inhibition, % at 2 µM; 130,000 compounds, 0.9% hits; AID 1273;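 active means inhibition above the mean plus 3 SD, with well images judged a real hit on visual review, cut at about 60% in these data, passing the limit was not always enough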
# PGE2 EP2 inh: EP2 receptor (human) inhibition | inhibition, % at 25 µM | C6 glioma cells expressing human EP2, cAMP TR-FRET; cells stimulated with saturating PGE2 | P43116 | 260,000 compounds, 0.52% hits;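 active means percent inhibition above 40 after rounding to a whole number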;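 further: rat C6 glioma host cells with rolipram phosphodiesterase inhibitor present; the protocol text gives 20 µM as final concentration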
# * hit, by the source's call; ? = inconclusive; · = no result shown; ! = not active in a repeat.
SMILES,S1P4 agonist,S1P3 antag,S1P4 antag,EP2 modulator,INS promoter inh,PGE2 EP2 inh
FC(F)(F)c1cc(NC(=S)N2c3ccccc3-n3cccc3[C@H]2c2cccnc2)cc(C(F)(F)F)c1,·,·,·,-16,·,44*
COc1cc(C=O)c(Br)cc1OCC(=O)NCCc1ccccc1,-1,-23,1,-35,-195,4
CCCCN(C(=O)c1cccc2c(=O)c(C)c(-c3ccccc3)oc12)c1ccccc1,2,-7,-20,64*,-45,-1
COc1cc2[nH]c(=S)nc(NCCC(C)C)c2cc1OC,0,-2,-5,-33,83*,14
COc1ccc(-c2c(C)nn3c(NCCCO)c4c(nc23)CCCC4)cc1,·,·,·,-76,·,·
CCCCCN=C(N)N/N=C/c1c[nH]c2ccc(OC)cc12,·,·,·,15,·,136*!
Cc1nc(NCCc2ccccc2)c2oc3ccccc3c2n1,3,·,-6,-52,69*,11
Cc1cc(C)n(C(=O)c2ccc(NC(=O)CC(C)C)cc2)n1,-2,27,-14,4,74*,8
Cc1cccc(N2CC(C(=O)OCC(=O)c3ccc(OC(=O)c4cccs4)cc3)CC2=O)c1C (stereo unspecified),-1,·,9,-21,9,120*
CN1CCc2c(sc3c2C(=O)NC(c2ccco2)N3)C1 (stereo unspecified),4,-4,-19,-8,0,0
O=C(NC1CCCc2c1cnn2-c1ccc(F)cc1F)c1ccccn1 (stereo unspecified),2,-11,-30,-29,20,45*
CNC(=O)c1ccsc1NC(=O)c1ccc2c(c1)CCCC2,1,1,-5,-21,76*,11
O=C(N/N=C/c1ccccc1)c1n[nH]c2c1CCCC2,2,20,-12,0,·,-2
O=C(Nc1ccccc1Oc1ccccc1)C1CCCC1,1,-3,0,61*,0,7
O=C(CN1CCC(O)(c2ccccn2)CC1)NCc1cccs1,·,·,·,-9,·,·
CCOC(=O)C1=C(N)Oc2c(oc(CO)cc2=O)C1c1ccncc1 (stereo unspecified),·,·,·,14,·,12
Cc1nc(CC(=O)c2ccc(O)cc2O)cs1,1,·,-4,3,-27,6
Cc1cc(C(=O)CCl)c(C)n1CCc1ccc(Cl)cc1,3,4,3,-47,·,5
COCCN=c1scc(-c2cccs2)n1/N=C/c1ccc(O)c(O)c1O,13*,-9,-16,9,·,19
Cc1nn(-c2ccccc2)c(Cl)c1/C=N/NC(N)=O,1,-3,-21,-3,·,3
C/C(N[O-])=C(\C)[N+]([O-])=[Co].C/C(N[O-])=C(\C)[N+]([O-])=[Co].CC(=N\[O-])/C(C)=N/[O-].CC(=N\[O-])/C(C)=N/[O-].[CH3-].[CH3-],·,·,·,11,·,29
CCCCNC(=O)CCc1nc2cccnc2n1Cc1ccc(OC)cc1,-2,·,6,-7,83*,16
COc1ccccc1NC(=O)N(Cc1cc2c(C)ccc(C)c2[nH]c1=O)C1CCCC1,·,·,·,-6,·,12
CCOc1ccc(-n2c(SCC(=O)N3CCCCC3C)nnc2-c2cccnc2)cc1 (stereo unspecified),·,·,·,-9,·,13
O=S(=O)(NCCNc1ncnc2sc3c(c12)CCCC3)c1ccccc1,·,·,·,-88,·,15
SMILES,S1P4 agonist,S1P3 antag,S1P4 antag,EP2 modulator,INS promoter inh,PGE2 EP2 inh
O=C1NC(CC(=O)N2CCC(n3nnc(-c4ccc(F)cc4)n3)CC2)c2ccccc21 (stereo unspecified),·,·,·,3,·,5
COc1ccc(C2CC(C(F)(F)F)n3ncc(C(=O)O)c3N2)cc1OC (stereo unspecified),1,12,-1,2,-17,13
Nc1nc(Nc2ccccc2F)nc(NCc2ccccc2)c1[N+](=O)[O-],1,4,-5,76*,·,6
COc1ccc2cc(CN(Cc3ccc4c(c3)OCO4)C(=O)Nc3ccccc3OC)c(=O)[nH]c2c1,·,·,·,-31,·,3
O=C(Nc1ccc(-c2cn3ccccc3n2)cc1)c1cc(Br)ccc1O,·,·,·,-20,·,45*
CCc1nnc(NS(=O)(=O)c2ccc(NC(=S)NC(=O)/C=C/c3ccc(OC)cc3)cc2)s1,1,-5,-1,-9,·,104*
COC(=O)c1cc2ccsc2n1CC(=O)N(C)c1ccccc1,2,2,-10,-7,-122,19
CC(C)N1CCCC(CNC(=O)c2cc(C3CCCCC3)no2)C1 (stereo unspecified),·,·,·,-30,·,6
Cc1nn2c(nc1=O)SCC(c1ccccc1)=N2,0,·,-3,15,82*,16
C[C@@H]1OC(O[C@H]2[C@H](OC(=O)[C@]34CCC(C)(C)CC3C3=CCC5[C@@]6(C)CC[C@H](OC7O[C@@H](C)[C@H](O[C@@H]8OC[C@@H](O)[C@H](O)[C@H]8O)[C@@H](O)[C@H]7O)C(C)(C)C6CC[C@@]5(C)[C@]3(C)CC4O)OC[C@H](O)[C@H]2O)[C@H](O)[C@H](O)[C@H]1O[C@@H]1O[C@H](CO)[C@@H](O)[C@H](O)[C@H]1O (stereo partly specified),·,·,·,-25,·,108*
Cc1cc(C)c2c(N)c(C(=O)c3ccc(Cl)cc3)sc2n1,2,-7,-25,17,72*,6
Cc1ccc2nc3c(cc2c1)CN(Cc1ccccc1)C(=O)CO3,·,·,·,-39,·,·
C/C(=N/NC(=O)c1ccncc1)c1cc2ccc(O)cc2oc1=O,48*,-31,-68,14,·,5
COc1ccccc1NC(=O)c1sc(NC(=O)c2ccco2)c(C#N)c1C,1,·,2,32,93*,10
C/C(N[O-])=C(\C)[N+]([O-])=[Co].CC(=N\[O-])/C(C)=N/[O-].C[CH-][C@@H](C)O.c1ccncc1,·,·,·,21,·,42*
CC1CN(c2nc3c(c(=O)[nH]2)CCN(Cc2ccc4nccnc4c2)C3)CC(C)O1 (stereo unspecified),·,·,·,-2,·,·
Cc1ccc(-c2nnn(CC(=O)N(C3CCCC3)C(C(=O)NC3CCCC3)c3cccs3)n2)o1 (stereo unspecified),·,·,·,14,·,26
CCOC(=O)c1c(NC(=O)COC)sc(C)c1C,-1,·,-2,22,?,13
N/C(=N\OC(=O)c1cccs1)C1(c2ccc(Cl)cc2Cl)CC1,0,-10,18,-35,·,54*
O=c1[nH]cnc2c1ncn2[C@@H]1O[C@H](CO)[C@@H](O)[C@H]1O,24*,-4,-12,23,-10,9
COc1ccc2[nH]c(=O)c(CN(C3CCCC3)C(c3nnnn3CC3CCCO3)C(C)C)cc2c1 (stereo unspecified),·,·,·,-6,·,8
COc1cc2c(C(=O)O)c(C)n(-c3ccccc3)c2c2ccccc12,0,-6,-9,44,·,11
N#Cc1ccc(-c2nc3ccccc3nc2-c2ccccc2)cc1C#N,1,-16,-22,29,·,7
COc1ccc(C(NC(=O)Cc2ccc(F)cc2)c2nccn2C)cc1OC (stereo unspecified),·,·,·,-42,·,7
Clc1ccc2c(NCc3ccco3)ncnc2c1,0,·,3,-12,79*,9
Cc1ccc(C)c2[nH]c(=O)c(C(c3nnnn3Cc3ccccc3)N3CCCCCC3)cc12 (stereo unspecified),·,·,·,75*,·,15
Cc1ccc(N2CCN(c3ccc(NC(=O)CCC(=O)O)cc3)CC2)cc1,1,-5,-5,31,73*,7
Cc1nc2ccccc2nc1-c1ccc(N=[N+]([O-])c2ccc(-c3nc4ccccc4nc3C)cc2)cc1,·,·,·,7,·,54*
COc1ccc2[nH]c(=O)c(C(c3nnnn3CC3CCCO3)N3CCC(O)CC3)cc2c1 (stereo unspecified),·,·,·,13,·,9
c1ccc2c(c1)Nc1cc3ccccc3cc1S2,0,-11,7,-28,·,10
